# Experimental data taken from paper PMC7862700, “An all-to-all approach to the identification of sequence-specific readers for epigenetic DNA modifications on cytosine”.
# Assays:
# Test in all cases: DAPPL (digital affinity profiling via proximity ligation, sequencing); 10 mM Tris-HCl pH 7.5, 50 mM NaCl, 1 mM DTT, 4% glycerol, room temperature, 30 min; GST-TFs on glutathione beads, 16-mer random dsDNA library, 0.1% formaldehyde crosslink after washing; high values mean tight binding
# FLI1 = target: T1, FLI1 (Homo sapiens, UniProt Q01543 1-452); details: protein: recombinant; tags: N-terminal GST; dsDNA, one strand shown
# T1 sequence: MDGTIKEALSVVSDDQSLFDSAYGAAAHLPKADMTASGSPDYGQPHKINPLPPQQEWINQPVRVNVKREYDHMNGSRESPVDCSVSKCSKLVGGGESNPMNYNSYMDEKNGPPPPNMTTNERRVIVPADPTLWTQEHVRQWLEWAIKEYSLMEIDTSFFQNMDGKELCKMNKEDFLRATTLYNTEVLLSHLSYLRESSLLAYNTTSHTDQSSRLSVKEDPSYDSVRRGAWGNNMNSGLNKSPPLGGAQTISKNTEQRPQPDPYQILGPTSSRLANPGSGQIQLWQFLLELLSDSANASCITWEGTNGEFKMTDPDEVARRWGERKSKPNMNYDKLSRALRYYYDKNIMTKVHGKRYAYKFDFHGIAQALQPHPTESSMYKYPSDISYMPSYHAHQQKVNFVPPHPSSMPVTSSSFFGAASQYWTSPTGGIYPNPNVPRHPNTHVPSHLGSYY
# Procedure, shortened: (§1)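 Sequencing on an Illumina NextSeq500 followed washing, crosslinking with 0.1% formaldehyde, proximity ligation (BsaI/T4 ligase, 1 h, 37 °C) and PCR amplification of pools that had been incubated for 30 min at room temperature with 200 nmole of a random double-stranded 16-mer DNA library in Tris/NaCl/DTT/glycerol buffer. Each pool held DNA-barcoded human transcription factors, expressed in yeast as GST fusions and captured on glutathione beads, plus a tag-only sample. Binding signal is a hexamer's read frequency for a factor divided by its frequency in the tag-only sample.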
# ELK1 = target: T2, ELK1 (Homo sapiens, UniProt P19419 1-428); details: protein: recombinant; tags: N-terminal GST; dsDNA, one strand shown
# T2 sequence: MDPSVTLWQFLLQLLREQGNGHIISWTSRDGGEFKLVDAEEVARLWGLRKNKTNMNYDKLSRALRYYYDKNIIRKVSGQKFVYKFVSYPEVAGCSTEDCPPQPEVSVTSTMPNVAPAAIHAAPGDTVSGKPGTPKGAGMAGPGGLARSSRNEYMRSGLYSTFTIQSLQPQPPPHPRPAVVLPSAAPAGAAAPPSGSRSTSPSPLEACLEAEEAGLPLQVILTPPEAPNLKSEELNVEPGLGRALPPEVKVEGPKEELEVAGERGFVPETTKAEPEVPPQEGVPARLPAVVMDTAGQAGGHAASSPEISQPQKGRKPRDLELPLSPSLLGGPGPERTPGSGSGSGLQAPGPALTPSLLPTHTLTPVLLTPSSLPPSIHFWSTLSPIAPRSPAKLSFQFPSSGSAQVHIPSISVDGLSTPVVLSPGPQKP
# Procedure, shortened: as §1
# GABPA = target: T3, GABPA (Homo sapiens, UniProt Q06546 1-454); details: protein: recombinant; tags: N-terminal GST; dsDNA, one strand shown
# T3 sequence: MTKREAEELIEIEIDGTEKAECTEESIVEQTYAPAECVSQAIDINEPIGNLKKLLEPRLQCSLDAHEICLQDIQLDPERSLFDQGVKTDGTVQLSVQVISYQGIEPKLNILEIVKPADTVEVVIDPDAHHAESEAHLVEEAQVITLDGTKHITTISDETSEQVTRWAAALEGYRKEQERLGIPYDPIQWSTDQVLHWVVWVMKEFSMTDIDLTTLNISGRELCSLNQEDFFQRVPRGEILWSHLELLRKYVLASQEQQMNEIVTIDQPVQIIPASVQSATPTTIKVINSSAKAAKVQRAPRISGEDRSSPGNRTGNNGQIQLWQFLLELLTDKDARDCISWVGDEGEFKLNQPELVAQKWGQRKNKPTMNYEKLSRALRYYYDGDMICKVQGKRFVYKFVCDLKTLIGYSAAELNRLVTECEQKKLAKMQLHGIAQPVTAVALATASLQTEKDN
# Procedure, shortened: as §1
# ERG = target: T4, ERG (Homo sapiens, UniProt P11308 1-479); details: protein: recombinant; tags: N-terminal GST; dsDNA, one strand shown
# T4 sequence: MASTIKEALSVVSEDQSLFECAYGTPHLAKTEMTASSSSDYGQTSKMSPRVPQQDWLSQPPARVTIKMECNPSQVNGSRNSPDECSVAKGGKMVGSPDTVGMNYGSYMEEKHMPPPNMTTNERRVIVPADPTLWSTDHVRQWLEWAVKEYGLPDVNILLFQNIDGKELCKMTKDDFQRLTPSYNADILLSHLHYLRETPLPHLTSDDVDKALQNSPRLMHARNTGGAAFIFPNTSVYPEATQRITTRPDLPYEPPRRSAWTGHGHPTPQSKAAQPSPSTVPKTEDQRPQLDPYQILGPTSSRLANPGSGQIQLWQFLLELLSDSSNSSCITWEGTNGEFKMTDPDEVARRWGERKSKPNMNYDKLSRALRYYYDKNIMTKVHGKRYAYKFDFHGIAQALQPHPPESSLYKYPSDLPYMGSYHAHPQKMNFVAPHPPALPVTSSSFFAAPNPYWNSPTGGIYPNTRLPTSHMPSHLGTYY
# Procedure, shortened: as §1
# ELF1 = ELF1 (Homo sapiens, UniProt P32519 1-619); details: protein: recombinant; tags: N-terminal GST; dsDNA, one strand shown
# Procedure, shortened: as §1
# EHF = target: T5, EHF (Homo sapiens, UniProt Q9NZC4 1-300); details: protein: recombinant; tags: N-terminal GST; dsDNA, one strand shown
# T5 sequence: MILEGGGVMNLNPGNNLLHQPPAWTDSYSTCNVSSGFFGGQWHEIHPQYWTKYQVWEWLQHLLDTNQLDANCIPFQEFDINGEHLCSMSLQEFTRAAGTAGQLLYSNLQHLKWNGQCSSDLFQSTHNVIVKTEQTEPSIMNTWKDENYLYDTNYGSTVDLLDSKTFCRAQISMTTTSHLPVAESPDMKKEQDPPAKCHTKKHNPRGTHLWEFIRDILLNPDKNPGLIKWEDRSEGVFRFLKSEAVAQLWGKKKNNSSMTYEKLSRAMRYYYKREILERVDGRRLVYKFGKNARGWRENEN
# Procedure, shortened: as §1
# SPI1 = SPI1 (Homo sapiens, UniProt P17947 1-270); details: protein: recombinant; tags: N-terminal GST; dsDNA, one strand shown
# Procedure, shortened: as §1
# SPIB = SPIB (Homo sapiens, UniProt Q01892 1-262); details: protein: recombinant; tags: N-terminal GST; dsDNA, one strand shown
# Procedure, shortened: as §1
# ELK3 = target: T6, ELK3 (Homo sapiens, UniProt P41970 1-407); details: protein: recombinant; tags: N-terminal GST; dsDNA, one strand shown
# T6 sequence: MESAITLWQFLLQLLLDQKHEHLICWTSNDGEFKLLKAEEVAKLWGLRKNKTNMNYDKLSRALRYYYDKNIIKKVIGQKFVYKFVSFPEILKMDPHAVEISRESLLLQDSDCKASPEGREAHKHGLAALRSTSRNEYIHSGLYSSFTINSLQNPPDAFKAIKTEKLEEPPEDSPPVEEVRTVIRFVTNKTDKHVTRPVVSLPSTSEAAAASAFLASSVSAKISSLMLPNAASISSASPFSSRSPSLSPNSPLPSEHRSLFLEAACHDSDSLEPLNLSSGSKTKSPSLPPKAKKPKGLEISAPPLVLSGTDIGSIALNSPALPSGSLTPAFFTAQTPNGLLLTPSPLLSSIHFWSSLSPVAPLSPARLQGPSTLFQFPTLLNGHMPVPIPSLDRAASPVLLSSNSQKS
# Procedure, shortened: as §1
# FEV = target: T7, FEV (Homo sapiens, UniProt Q99581 1-238); details: protein: recombinant; tags: N-terminal GST; dsDNA, one strand shown
# T7 sequence: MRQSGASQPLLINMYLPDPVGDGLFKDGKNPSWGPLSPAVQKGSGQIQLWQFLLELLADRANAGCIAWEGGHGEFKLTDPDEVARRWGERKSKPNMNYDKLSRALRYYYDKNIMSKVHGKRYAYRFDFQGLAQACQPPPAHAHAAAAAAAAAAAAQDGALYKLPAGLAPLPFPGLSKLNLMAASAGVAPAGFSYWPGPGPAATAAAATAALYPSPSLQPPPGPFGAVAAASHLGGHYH
# Procedure, shortened: as §1
# ETV5 = ETV5 (Homo sapiens, UniProt P41161 1-510); details: protein: recombinant; tags: N-terminal GST; dsDNA, one strand shown
# Procedure, shortened: as §1
# HSF1 = HSF1 (Homo sapiens, UniProt Q00613 1-529); details: protein: recombinant; tags: N-terminal GST; chain copies: 3; dsDNA, one strand shown
# Procedure, shortened: as §1
# SPIC = target: T8, SPIC (Homo sapiens, UniProt Q8N5J4 1-248); details: protein: recombinant; tags: N-terminal GST; dsDNA, one strand shown
# T8 sequence: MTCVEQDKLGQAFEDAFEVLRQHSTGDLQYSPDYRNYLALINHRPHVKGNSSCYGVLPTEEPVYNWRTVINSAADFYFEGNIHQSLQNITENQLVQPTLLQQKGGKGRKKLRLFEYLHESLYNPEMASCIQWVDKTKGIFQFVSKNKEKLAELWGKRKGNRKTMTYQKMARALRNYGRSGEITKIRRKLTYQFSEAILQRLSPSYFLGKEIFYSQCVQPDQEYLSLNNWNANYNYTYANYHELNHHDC
# Procedure, shortened: as §1
# ELF4 = ELF4 (Homo sapiens, UniProt Q99607 1-663); details: protein: recombinant; tags: N-terminal GST; dsDNA, one strand shown
# Procedure, shortened: as §1
# ELK4 = target: T9, ELK4 (Homo sapiens, UniProt P28324-2 1-405); details: protein: recombinant; tags: N-terminal GST; dsDNA, one strand shown
# T9 sequence: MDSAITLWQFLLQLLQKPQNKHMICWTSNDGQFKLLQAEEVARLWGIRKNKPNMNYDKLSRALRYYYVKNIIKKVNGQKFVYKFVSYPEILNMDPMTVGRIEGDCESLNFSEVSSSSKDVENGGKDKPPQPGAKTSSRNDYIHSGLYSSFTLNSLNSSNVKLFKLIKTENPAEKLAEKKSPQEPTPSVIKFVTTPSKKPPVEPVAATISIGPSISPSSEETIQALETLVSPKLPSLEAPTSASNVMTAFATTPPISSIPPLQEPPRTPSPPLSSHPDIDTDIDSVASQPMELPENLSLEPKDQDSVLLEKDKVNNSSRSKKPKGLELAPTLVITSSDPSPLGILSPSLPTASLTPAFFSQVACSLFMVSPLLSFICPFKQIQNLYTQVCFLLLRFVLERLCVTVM
# Procedure, shortened: as §1
# ETV2 = target: T10, ETV2 (Homo sapiens, UniProt O00321 1-342); details: protein: recombinant; tags: N-terminal GST; dsDNA, one strand shown
# T10 sequence: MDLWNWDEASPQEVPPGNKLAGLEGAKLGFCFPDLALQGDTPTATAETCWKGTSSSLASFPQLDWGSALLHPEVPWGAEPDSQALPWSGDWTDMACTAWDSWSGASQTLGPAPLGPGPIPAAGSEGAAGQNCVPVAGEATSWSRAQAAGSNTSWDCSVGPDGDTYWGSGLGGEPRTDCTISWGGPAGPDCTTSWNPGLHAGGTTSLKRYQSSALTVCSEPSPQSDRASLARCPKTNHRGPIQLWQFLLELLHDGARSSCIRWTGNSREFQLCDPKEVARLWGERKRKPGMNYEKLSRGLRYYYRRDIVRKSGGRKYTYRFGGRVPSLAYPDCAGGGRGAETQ
# Procedure, shortened: as §1
# ELF3 = target: T11, ELF3 (Homo sapiens, UniProt P78545 1-371); details: protein: recombinant; tags: N-terminal GST; dsDNA, one strand shown
# T11 sequence: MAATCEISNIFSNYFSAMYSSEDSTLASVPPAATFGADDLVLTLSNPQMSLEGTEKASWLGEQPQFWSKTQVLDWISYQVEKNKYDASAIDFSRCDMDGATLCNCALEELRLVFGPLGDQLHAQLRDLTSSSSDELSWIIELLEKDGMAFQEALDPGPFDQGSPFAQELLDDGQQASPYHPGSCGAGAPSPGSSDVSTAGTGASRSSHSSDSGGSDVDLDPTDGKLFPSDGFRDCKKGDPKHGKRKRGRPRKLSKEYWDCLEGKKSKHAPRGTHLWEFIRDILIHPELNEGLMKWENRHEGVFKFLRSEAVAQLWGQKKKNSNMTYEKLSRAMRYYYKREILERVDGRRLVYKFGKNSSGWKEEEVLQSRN
# Procedure, shortened: as §1
# CRX = CRX (Homo sapiens, UniProt O43186 1-299); details: protein: recombinant; tags: N-terminal GST; dsDNA, one strand shown
# Procedure, shortened: as §1
# ETV1 = ETV1 (Homo sapiens, UniProt P50549 1-477); details: protein: recombinant; tags: N-terminal GST; dsDNA, one strand shown
# Procedure, shortened: as §1
# Chain of HSF1 (Q00613 whole entry): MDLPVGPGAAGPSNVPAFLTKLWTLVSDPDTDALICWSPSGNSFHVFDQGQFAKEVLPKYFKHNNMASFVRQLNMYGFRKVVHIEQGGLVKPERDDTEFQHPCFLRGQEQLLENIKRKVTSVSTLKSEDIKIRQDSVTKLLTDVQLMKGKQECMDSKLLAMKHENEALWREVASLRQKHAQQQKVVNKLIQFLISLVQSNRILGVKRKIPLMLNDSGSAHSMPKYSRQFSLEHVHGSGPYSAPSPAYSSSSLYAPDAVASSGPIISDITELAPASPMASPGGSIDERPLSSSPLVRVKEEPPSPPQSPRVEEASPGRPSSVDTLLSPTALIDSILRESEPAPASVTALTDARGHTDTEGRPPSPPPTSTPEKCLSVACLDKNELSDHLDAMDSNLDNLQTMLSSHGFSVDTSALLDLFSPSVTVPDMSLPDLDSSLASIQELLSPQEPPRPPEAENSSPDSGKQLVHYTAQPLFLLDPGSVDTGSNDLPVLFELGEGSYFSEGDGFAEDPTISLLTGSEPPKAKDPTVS
# Chain of ELF4 (Q99607 whole entry): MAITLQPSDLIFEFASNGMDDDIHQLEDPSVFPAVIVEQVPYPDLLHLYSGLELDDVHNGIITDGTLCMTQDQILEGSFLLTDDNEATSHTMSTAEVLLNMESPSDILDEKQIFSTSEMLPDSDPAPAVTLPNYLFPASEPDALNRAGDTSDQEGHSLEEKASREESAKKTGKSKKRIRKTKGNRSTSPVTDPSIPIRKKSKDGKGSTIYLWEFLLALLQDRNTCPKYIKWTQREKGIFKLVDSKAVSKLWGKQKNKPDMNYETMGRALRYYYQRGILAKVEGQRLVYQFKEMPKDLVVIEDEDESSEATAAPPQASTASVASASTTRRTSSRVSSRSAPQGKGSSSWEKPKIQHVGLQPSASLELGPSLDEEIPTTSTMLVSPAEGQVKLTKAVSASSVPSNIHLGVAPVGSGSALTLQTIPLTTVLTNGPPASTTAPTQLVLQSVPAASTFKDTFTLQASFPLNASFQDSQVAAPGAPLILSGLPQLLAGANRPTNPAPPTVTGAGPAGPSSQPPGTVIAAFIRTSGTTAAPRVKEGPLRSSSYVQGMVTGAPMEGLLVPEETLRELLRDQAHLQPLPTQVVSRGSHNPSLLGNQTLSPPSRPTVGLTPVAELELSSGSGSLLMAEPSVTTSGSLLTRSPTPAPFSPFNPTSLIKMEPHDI
# Chain of CRX (O43186 whole entry): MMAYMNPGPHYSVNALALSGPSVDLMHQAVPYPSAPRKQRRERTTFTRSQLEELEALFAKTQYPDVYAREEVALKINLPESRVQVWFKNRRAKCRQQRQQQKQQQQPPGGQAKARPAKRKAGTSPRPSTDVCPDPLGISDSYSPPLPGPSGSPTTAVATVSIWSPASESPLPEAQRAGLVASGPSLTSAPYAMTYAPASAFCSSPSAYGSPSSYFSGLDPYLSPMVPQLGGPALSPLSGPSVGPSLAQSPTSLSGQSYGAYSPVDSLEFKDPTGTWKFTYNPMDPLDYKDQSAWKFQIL
# Chain of ETV5 (P41161 whole entry): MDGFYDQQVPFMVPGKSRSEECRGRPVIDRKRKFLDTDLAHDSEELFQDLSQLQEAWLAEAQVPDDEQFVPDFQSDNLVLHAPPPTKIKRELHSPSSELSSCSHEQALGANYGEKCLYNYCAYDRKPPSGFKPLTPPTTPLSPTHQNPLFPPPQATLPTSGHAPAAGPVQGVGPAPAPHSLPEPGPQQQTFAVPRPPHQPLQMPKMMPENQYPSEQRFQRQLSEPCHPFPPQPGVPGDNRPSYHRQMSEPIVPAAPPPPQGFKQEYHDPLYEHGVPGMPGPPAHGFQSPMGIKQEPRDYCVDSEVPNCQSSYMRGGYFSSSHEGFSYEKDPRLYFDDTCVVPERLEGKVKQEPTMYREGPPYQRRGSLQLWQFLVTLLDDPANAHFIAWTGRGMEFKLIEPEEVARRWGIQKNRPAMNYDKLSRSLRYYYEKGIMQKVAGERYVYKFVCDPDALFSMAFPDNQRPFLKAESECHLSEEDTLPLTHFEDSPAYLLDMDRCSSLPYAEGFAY
# Chain of ETV1 (P50549 whole entry): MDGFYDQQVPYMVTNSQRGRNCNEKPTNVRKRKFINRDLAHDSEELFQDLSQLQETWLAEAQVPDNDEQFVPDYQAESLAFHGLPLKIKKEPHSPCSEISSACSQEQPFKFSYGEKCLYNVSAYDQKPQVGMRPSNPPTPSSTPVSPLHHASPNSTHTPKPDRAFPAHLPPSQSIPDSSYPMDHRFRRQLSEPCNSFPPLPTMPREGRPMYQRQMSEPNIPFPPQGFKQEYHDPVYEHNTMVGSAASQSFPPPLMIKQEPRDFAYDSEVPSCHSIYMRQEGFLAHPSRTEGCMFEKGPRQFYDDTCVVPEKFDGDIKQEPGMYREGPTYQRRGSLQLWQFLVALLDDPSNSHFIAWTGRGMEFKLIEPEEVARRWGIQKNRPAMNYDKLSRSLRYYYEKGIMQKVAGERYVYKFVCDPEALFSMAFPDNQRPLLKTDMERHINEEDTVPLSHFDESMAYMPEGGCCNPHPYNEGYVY
# Chain of SPIB (Q01892 whole entry): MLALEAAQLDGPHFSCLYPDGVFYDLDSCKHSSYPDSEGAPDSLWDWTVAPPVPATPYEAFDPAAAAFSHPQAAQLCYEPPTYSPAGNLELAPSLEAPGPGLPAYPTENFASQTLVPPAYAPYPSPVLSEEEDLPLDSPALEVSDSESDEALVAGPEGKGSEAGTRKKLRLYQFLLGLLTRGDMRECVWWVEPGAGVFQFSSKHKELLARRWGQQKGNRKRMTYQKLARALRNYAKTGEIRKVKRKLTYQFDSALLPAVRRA
# Chain of ELF1 (P32519 whole entry): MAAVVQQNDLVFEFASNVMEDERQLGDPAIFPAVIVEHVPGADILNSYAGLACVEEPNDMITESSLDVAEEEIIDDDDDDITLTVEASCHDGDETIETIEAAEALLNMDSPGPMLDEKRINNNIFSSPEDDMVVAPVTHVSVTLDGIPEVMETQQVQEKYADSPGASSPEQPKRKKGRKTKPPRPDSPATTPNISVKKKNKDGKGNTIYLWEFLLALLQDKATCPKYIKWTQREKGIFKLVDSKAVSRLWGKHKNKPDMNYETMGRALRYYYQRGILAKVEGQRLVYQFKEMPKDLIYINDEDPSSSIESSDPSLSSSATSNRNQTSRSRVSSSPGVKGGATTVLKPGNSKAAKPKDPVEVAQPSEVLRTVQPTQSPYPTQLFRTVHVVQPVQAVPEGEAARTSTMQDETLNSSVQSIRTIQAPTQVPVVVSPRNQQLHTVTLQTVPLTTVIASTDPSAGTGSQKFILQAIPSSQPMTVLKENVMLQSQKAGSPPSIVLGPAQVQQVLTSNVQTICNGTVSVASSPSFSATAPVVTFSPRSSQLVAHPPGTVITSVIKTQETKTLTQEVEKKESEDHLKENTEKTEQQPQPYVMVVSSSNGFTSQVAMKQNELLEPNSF
sequence,measurement,setting,value
CCTACT,binding signal,FLI1,"1.73 fold enrichment (6-mer frequency, TF over GST control)"
same,binding signal,ELK1,"1.61 fold enrichment (6-mer frequency, TF over GST control)"
same,binding signal,GABPA,"1.53 fold enrichment (6-mer frequency, TF over GST control)"
same,binding signal,ERG,"1.54 fold enrichment (6-mer frequency, TF over GST control)"
same,binding signal,ELF1,"1.73 fold enrichment (6-mer frequency, TF over GST control)"
same,binding signal,EHF,"1.69 fold enrichment (6-mer frequency, TF over GST control)"
same,binding signal,SPI1,"1.77 fold enrichment (6-mer frequency, TF over GST control)"
same,binding signal,SPIB,"1.76 fold enrichment (6-mer frequency, TF over GST control)"
same,binding signal,ELK3,"1.55 fold enrichment (6-mer frequency, TF over GST control)"
same,binding signal,FEV,"1.62 fold enrichment (6-mer frequency, TF over GST control)"
same,binding signal,ETV5,"1.57 fold enrichment (6-mer frequency, TF over GST control)"
same,binding signal,HSF1,"1.48 fold enrichment (6-mer frequency, TF over GST control)"
same,binding signal,SPIC,"1.64 fold enrichment (6-mer frequency, TF over GST control)"
same,binding signal,ELF4,"1.7 fold enrichment (6-mer frequency, TF over GST control)"
same,binding signal,ELK4,"1.76 fold enrichment (6-mer frequency, TF over GST control)"
same,binding signal,ETV2,"1.61 fold enrichment (6-mer frequency, TF over GST control)"
same,binding signal,ELF3,"1.41 fold enrichment (6-mer frequency, TF over GST control)"
same,binding signal,CRX,"1.61 fold enrichment (6-mer frequency, TF over GST control)"
same,binding signal,ETV1,"1.49 fold enrichment (6-mer frequency, TF over GST control)"
